Assay results taken from PubChem BioAssay.

tested on: Wnt5a (protein binding on small-molecule microarray); assay: Wnt5a binders on small-molecule microarray, primary screen, biophysical, 635/667 nm fluorescence (AID 1142); settings: 635 nm fluorescence, higher = more signal;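 also: fluorescence read at 667 nm with signal to noise per printed feature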

Structure (SMILES)	composite z-score
COCCOC(=O)N1C(=O)[C@@]2(c3cc(C#Cc4ccc(OC)cc4)ccc31)[C@H](c1ccc(OCCO)cc1)N1[C@H](c3ccccc3)[C@H](c3ccccc3)OC(=O)[C@H]1[C@@H]2C(=O)N1CCN(c2ncccn2)CC1	0.377
C[N+](C)(C)CCCCCCNC(=O)[C@@H]1C[C@@H]2C(=O)N[C@@H](Cc3ccccc3)C(=O)N2[C@@H]1c1cccc(OCCO)c1	0.122
CCOC(=O)C1=C[C@@H](C(C)(C)C)N(S(=O)(=O)c2ccc(C)cc2)[C@H]1c1ccc(F)cc1	0.219
COC(=O)c1c(CC[C@@H](CO)NC(=O)NCCn2cc(C3(O)CCCC3)nn2)oc(C(C)=O)c1C(=O)OC	-0.344
NC(=O)N1C(=O)C2C(C1=O)C1C=C(c3ccc(CO)cc3)C2C(c2cccs2)N1Cc1cccc(OC(F)(F)F)c1 (stereo unspecified)	0.24
NC(=O)[C@@H]1[C@H]2C(=O)O[C@H](c3ccccc3)[C@H](c3ccccc3)N2[C@H](c2ccc(O)cc2)[C@@]12C(=O)Nc1ccccc12	-0.766
CC(C)N1C(=O)C[C@@](C(=O)NCC(F)(F)F)(c2ccc([N+](=O)[O-])cc2)[C@H]1c1ccc(CO)cc1	-0.492
COCCCNC(=O)[C@@]1(C)c2ccccc2C(=O)N(C(C)C)[C@H]1c1ccc(CO)cc1	0.292
C=C(/C(=C/C[C@H](OC(C)=O)c1ccccc1OCCO)c1cnc2ccccc2c1)C(C)C	0.025
C=CCNC(=O)[C@@H]1[C@H]2C(=O)O[C@H](c3ccccc3)[C@H](c3ccccc3)N2[C@H](c2ccc(O)cc2)[C@@]12C(=O)N(C(=O)OCCOC)c1ccc(C#CCNC(N)=O)cc12	0.468
O=C(OCc1ccccc1)C1=CCC2c3[nH]c4ccccc4c3C(=O)C1N2S(=O)(=O)c1ccccc1[N+](=O)[O-] (stereo unspecified)	0.794
CC(C)=CCN[C@H](CO)c1ccccc1	-0.249
O=C(c1ccccc1)N1Cc2ccccc2C[C@@]2(COC(c3ccc(OCCCO)cc3)=N2)C1=O	0.406
COC(=O)[C@H](Cc1ccccc1)N1CC2=C[C@@H](C3CC3)n3c(=O)n(C)c(=O)n3[C@H]2[C@@H]1[C@@H](O)Cc1ccccc1	0.0601
COc1ccc(C#Cc2ccc3c(c2)[C@]2(C(=O)N3)[C@H](C(=O)NC[C@H](O)c3ccccc3)[C@H]3C(=O)O[C@H](c4ccccc4)[C@H](c4ccccc4)N3[C@@H]2c2ccc(O)cc2)cc1	0.288
CC(C)C(=C=CC[C@@H](O)c1ccc(OCCO)cc1)C[C@@H](O)COCc1ccccc1	0.13
CCCCCN1CC=CC23O[C@@H]4C=CCCOC(=O)C4[C@H]2C(=O)N(CCCCCO)[C@@H]3C1=O (stereo partly specified)	-0.619
CN1C=C(C(=O)OCCS(C)(=O)=O)C(C(=O)OCCS(C)(=O)=O)=CC(c2ccc(CO)cc2)=CC1C1CC1 (stereo unspecified)	0.0929

Structure (SMILES)	composite z-score
COc1cc(C(O)C2C=CC3C(=O)NC(=O)C3N2Nc2ccccn2)cc(OC)c1OC (stereo unspecified)	0.147
CN(C)CCCC[C@@H]1NC(=O)[C@H]2C[C@@H](C(=O)NCCCCCCN)[C@@H](c3ccc(O)cc3)N2C1=O	0.538
Cc1ccc(S[C@]2(C(=O)NCCCN(C)C)CC(=O)N(Cc3cc(C(F)(F)F)cc(C(F)(F)F)c3)[C@@H]2c2ccc(CO)cc2)cc1	-0.202
CC1(C)[C@@H]2CC(C(O)C3C=CC4C(=O)N(c5ccccc5)C(=O)C4N3Nc3ccc([N+](=O)[O-])cc3)=C[C@H]1C2 (stereo partly specified)	0.909
O=C1c2ccccc2[C@](Cc2ccccc2I)(C(=O)NCC(F)(F)F)[C@H](c2ccc(CO)cc2)N1Cc1ccccc1Cl	0.0919
C=C(COC)C(=O)CC[C@@H](OC(C)=O)c1ccc(CO)o1	0.111
COc1ccccc1CN1C(=O)c2ccccc2[C@@H](C(=O)NC2CC2)[C@@H]1c1ccc(CO)cc1	0.845
COc1ccc(CCNC(=O)[C@@]2(Sc3ccc(C)cc3)CC(=O)N(C(C)C)[C@@H]2c2ccc(CO)cc2I)cc1	-0.161
CCC[C@@H]1C[C@@]1(CCC)[C@@H](NS(=O)(=O)c1cccc2cccnc12)c1ccc(Cl)cc1	0.0298
CCCC[C@@H]1C[C@H]1[C@@H](NC(=O)c1ccccc1)c1ccc(C(=O)OC)cc1	0.106
[N-]=[N+]=Nc1ccccc1[C@@H]1OC(c2ccc(OCCCO)cc2)=N[C@]1(CCS(=O)(=O)c1ccccc1)C(N)=O	0.903
COc1cc2c(cc1O)C(C1CC1)N(Cc1sc3ccccc3c1Cl)CC2 (stereo unspecified)	-0.207
CO[C@H]1O[C@H](CO)[C@@H](OC(=O)Nc2ccccc2)[C@H](OC(=O)Nc2ccccc2)[C@@H]1OC(=O)Nc1ccccc1	1.13
COc1cccc(-c2cccc(=O)o2)c1	0.595
C=CCN1C(=O)[C@@]2(CC=C)N=C(c3ccc(OCCCO)cc3)O[C@H]2c2ccccc21	1.39
COCCOC(=O)N1C(=O)[C@@]2(c3cc(C#CCC(C(=O)OC)C(=O)OC)ccc31)[C@H](C(=O)Nc1nc3ccccc3s1)[C@H]1C(=O)O[C@H](c3ccccc3)[C@H](c3ccccc3)N1[C@@H]2c1ccccc1OCCO	0.346
O=C1N[C@@H](Cc2ccccc2)C(=O)N2[C@@H]1C[C@@H](C(=O)O)[C@H]2c1cccc(OCCO)c1	0.0465
C=CCOC(=O)[C@H]1[C@@H]2C(=O)O[C@@H](c3ccccc3)[C@@H](c3ccccc3)N2[C@@H](c2ccc(OCCOC(=O)[C@H]3C[C@H]4C(=O)N[C@@H](CCCCNC(C)=O)C(=O)N4[C@H]3c3ccc(O)cc3)cc2)[C@]12C(=O)Nc1ccc(I)cc12	0.413
